Test results taken from PubChem BioAssay.
Calls of active or inactive are those of the source. Unless noted, how the calls were made is not given here.

What was measured:
[1] = tested on: Wnt5a (protein binding on small-molecule microarray); assay: Wnt5a binders on small-molecule microarray, primary screen, biophysical, 635/667 nm fluorescence (AID 1142); details: 635 nm fluorescence, higher = more signal;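 further: fluorescence read at 667 nm with signal to noise per printed feature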
[2] = cell viability in Huh7 cells, primary screen, cytotoxicity control for HCV replication inhibitor project, CellTiter-Glo luminescence, basal, 48 h (AID 1143); details: Huh7 HCV replicon, higher = more signal, called active from +8 up or from −8 down;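 further: Huh7 hepatoma cells carrying a hepatitis C replication reporter with no stimulus; test concentration not given here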
[3] = P. aeruginosa biofilm formation inhibitors, primary screen, PAO1 strain, BacTiter-Glo luminescence, LB-PBS (AID 1144); details: 12 h, higher = more signal
[4] = CREB reporter modulators without forskolin, primary screen, cell-based, PC12, CRE-LacZ reporter, unstimulated (AID 1145); details: no forskolin, luminescence, 4.5 h, higher = more signal, called active from +8 up or from −8 down
[5] = CREB reporter modulators under forskolin, primary screen, cell-based, PC12, CRE-LacZ reporter, forskolin-stimulated (AID 1146); details: luminescence, 4.5 h, higher = more signal, called active from +8 up or from −8 down;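 further: PC12 cells with 6xCRE LacZ reporter stimulated by forskolin 10 µM; beta-galactosidase reporter signal reflecting CREB driven transcription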
[6] = biological target: Streptavidin (Streptomyces avidinii) (UniProt P22629); assay: streptavidin binders on small-molecule microarray, primary screen, artefact control for SMM compound annotation, biophysical, 635/667 nm fluorescence (AID 1147); details: streptavidin binding, higher = more signal;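 further: signal reflects streptavidin binding to arrayed compounds as a control protein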
Sequence of Streptavidin (Streptomyces avidinii) (P22629 whole entry, looked up): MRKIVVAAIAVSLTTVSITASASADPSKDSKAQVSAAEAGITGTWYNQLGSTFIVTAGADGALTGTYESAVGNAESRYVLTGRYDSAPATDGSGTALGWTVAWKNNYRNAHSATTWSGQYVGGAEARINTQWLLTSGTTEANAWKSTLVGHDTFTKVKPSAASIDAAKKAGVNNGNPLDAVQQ

[7] = small-molecule binders of probe aInhba, primary screen, biochemical, small-molecule microarray, 635/667 nm fluorescence (AID 1148); details: higher = more signal;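 further: score merges 667nm spot fluorescence with signal-to-noise for antibody binding to printed compounds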
[8] = biological target: Torsin-1A (Homo sapiens) (UniProt O14656); assay: torsin A binders from cell lysate, primary screen, small-molecule microarray, wild-type, 635/667 nm (AID 1149); details: COS7 hTOR1A-WT lysate, 635 nm fluorescence, higher = more signal
Sequence of Torsin-1A (Homo sapiens) (O14656 whole entry, looked up): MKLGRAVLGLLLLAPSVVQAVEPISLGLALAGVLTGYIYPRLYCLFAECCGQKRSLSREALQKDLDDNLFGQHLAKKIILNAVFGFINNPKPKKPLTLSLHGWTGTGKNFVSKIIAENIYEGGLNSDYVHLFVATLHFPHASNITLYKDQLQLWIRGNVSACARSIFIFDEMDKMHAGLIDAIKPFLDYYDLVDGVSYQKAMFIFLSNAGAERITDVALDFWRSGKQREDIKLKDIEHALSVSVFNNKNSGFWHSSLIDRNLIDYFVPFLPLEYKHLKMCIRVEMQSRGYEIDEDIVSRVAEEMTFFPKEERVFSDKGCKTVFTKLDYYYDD

[9] = biological target: Torsin-1A (Homo sapiens) (UniProt O14656); assay: small-molecule binders of mutant TOR1A in lysate, primary screen, cell lysate, small-molecule microarray, COS7 lysate, 635/667 nm fluorescence (AID 1150); details: COS7 hTOR1A mutant lysate, 635 nm fluorescence, higher = more signal;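 further: score pools 667 nm emission and signal to noise measuring lysate protein binding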
[10] = tested on: Sonic hedgehog protein (Shh); assay: small-molecule binders of Shh protein, primary screen, biochemical, small-molecule microarray, 635/667 nm fluorescence (AID 1151); details: small-molecule microarray binding, 635 nm fluorescence; higher = more signal;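 further: Shh protein binding to compounds spotted on small-molecule microarray slides; score combines spot fluorescence intensity with signal-to-noise across triplicate slides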
[11] = E. coli DRC41 culture turbidity changes, primary screen, E. coli filamentation inducer project, strain DRC41, OD650, 48 h (AID 1152);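 further: E. coli MC1000 strain DRC41 lacking acrAB efflux pump and sulA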; details: E. coli DRC41 (acrAB sulA), higher = more signal, called active from +8 up or from −8 down
[12] = small-molecule binders of probe aLefty1, primary screen, biochemical, small-molecule microarray, 635/667 nm fluorescence (AID 1153); details: higher = more signal;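 further: score merges spot fluorescence with signal-to-noise ratio from the scanned slide images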
[13] = PSAC antagonists in infected red cells, primary screen, cell-based, P. falciparum Indochina, OD700, 1 h (AID 1154); details: P. falciparum Indochina infected RBC osmotic lysis, higher = more signal, called active from +8 up or from −8 down
[14] = PSAC antagonists in infected red cells, primary screen, cell-based, P. falciparum Indochina, OD700, 2 h (AID 1155);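 further: lysis reports solute entry through the parasite surface anion channel PSAC; channel blockers reduce lysis of infected cells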; details: P. falciparum Indochina infected erythrocytes, osmotic lysis OD700; higher = more signal, called active from +8 up or from −8 down
[15] = osmotic lysis modulators in infected erythrocytes, primary screen, PSAC antagonist project, cell-based, P. falciparum Indochina, OD700, 3 h (AID 1156); details: higher = more signal, called active from +8 up or from −8 down
[16] = PSAC antagonists in infected red cells, primary screen, cell-based, P. falciparum Indochina, OD700, 18 h (AID 1157); details: P. falciparum Indochina infected erythrocytes, osmotic lysis OD700, 18 h; higher = more signal, called active from +8 up or from −8 down
[17] = modulators of S6 phosphorylation in cells, primary screen, cell-based, A549, cytoblot, luminescence, serum-stimulated (AID 1158); details: A549 phospho-S6 cytoblot, 5 h, higher = more signal;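 further: serum-stimulated A549 lung adenocarcinoma cells; signal is phosphorylated S6 detected by cytoblot immunostaining with HRP secondary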
[18] = biological target: NADPH oxidase 2 (Homo sapiens) (UniProt P04839); assay: NOX2-dependent H2O2 signal modulators, primary screen, NOX inhibitor project, cell-based, HEK293-NOX2, PMA-stimulated, Amplex Red fluorescence (AID 1159); details: 45 min, higher = more signal, called active from +8 up or from −8 down; further: test concentration not given here
Sequence of NADPH oxidase 2 (Homo sapiens) (P04839 whole entry, looked up): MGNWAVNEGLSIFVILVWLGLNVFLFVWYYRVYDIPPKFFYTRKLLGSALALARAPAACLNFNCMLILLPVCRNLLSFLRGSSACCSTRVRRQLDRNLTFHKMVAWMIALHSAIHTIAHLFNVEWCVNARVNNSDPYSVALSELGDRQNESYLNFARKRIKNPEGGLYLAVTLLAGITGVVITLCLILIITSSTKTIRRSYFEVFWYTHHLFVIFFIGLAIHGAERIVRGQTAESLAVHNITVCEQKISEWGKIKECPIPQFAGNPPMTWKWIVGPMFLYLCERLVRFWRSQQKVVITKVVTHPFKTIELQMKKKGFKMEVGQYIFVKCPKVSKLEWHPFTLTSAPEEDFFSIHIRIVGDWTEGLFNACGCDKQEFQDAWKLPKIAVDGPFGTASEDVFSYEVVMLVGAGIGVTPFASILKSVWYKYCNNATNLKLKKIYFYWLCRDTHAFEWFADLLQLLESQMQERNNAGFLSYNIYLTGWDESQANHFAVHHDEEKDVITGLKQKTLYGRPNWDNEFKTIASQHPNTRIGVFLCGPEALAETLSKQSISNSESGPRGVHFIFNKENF

[19] = biological target: NADPH oxidase 4 (Homo sapiens) (UniProt Q9NPH5); assay: NOX4-dependent H2O2 signal modulators, primary screen, NOX inhibitor project, cell-based, HEK293-NOX4, tetracycline-induced, Amplex Red fluorescence (AID 1160); details: 45 min, higher = more signal, called active from +8 up or from −8 down
Sequence of NADPH oxidase 4 (Homo sapiens) (Q9NPH5 whole entry, looked up): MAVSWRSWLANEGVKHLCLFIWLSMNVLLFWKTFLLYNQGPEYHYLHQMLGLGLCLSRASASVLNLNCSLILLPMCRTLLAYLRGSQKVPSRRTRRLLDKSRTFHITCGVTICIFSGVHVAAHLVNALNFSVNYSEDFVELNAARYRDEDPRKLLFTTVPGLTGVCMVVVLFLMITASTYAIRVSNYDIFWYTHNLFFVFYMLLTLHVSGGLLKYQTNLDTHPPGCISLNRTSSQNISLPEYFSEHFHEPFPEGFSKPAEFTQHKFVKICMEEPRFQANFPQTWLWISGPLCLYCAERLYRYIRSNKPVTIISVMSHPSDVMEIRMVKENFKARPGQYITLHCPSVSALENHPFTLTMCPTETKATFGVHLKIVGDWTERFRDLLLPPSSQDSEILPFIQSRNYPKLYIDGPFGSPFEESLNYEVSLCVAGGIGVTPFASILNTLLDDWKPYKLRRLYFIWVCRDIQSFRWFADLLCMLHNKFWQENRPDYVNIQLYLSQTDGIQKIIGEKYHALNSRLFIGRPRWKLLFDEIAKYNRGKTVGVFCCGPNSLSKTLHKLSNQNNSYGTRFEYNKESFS

[20] = biological target: NADPH oxidase 5 (Homo sapiens) (UniProt Q96PH1); assay: NOX5-dependent H2O2 signal modulators, primary screen, NOX inhibitor project, cell-based, HEK293-NOX5, Amplex Red fluorescence (AID 1161); details: HEK293-NOX5, ionomycin, 45 min, higher = more signal
Sequence of NADPH oxidase 5 (Homo sapiens) (Q96PH1 whole entry, looked up): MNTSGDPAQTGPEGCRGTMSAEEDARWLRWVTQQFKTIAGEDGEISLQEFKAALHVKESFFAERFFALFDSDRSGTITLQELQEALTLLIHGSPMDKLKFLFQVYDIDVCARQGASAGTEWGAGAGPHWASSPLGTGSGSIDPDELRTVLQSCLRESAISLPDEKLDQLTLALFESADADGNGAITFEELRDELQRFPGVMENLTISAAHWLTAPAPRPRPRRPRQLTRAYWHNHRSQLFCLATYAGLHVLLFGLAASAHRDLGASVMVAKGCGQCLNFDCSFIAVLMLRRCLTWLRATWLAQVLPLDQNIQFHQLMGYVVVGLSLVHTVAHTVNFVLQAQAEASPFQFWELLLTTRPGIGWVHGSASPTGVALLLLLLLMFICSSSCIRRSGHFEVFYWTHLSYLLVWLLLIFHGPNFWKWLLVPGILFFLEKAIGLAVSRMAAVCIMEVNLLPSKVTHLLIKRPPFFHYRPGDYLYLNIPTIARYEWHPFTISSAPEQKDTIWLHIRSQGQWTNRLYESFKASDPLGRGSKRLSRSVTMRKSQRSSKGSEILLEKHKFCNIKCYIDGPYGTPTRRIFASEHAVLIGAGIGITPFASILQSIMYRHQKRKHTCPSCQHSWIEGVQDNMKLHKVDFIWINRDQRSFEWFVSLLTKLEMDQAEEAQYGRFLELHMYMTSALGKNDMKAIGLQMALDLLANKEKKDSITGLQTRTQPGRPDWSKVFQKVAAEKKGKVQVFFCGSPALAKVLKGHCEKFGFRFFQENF

Row | Structure (SMILES) | composite z-score [1] | z-score [2] | z-score [3] | z-score [4] | z-score [5] | composite z-score [6] | composite z-score [7] | composite z-score [8] | composite z-score [9] | composite z-score [10] | z-score [11] | composite z-score [12] | z-score [13] | z-score [14] | z-score [15] | z-score [16] | z-score [17] | z-score [18] | z-score [19] | z-score [20]
1 | CCCC#C[Si](O[C@H](CC)c1cn(Cc2ccccc2)nn1)(C(C)C)C(C)C | 0.24 | -1.01 (inactive) | 0.171 (inactive) | -0.374 (inactive) | 0.04 (inactive) | 1.72 | 0.0541 | 0.732 | 0.563 | 1.27 | 0.991 (inactive) | 0.687 | 0.708 (inactive) | 0.3 (inactive) | -0.929 (inactive) | 0.358 (inactive) | 0.113 | 0.442 (inactive) | -0.11 (inactive) | 0.521
2 | C=CCC(OC(C)=O)[C@@H]1[C@@H](N(Cc2ccc(-c3cccc(C(F)(F)F)c3)o2)C(=O)c2ccc(-c3ccccc3)cc2)c2cc(OCCCO)ccc2N1C(=O)c1ccc2ccccc2c1 (stereo not given in full) | -0.0266 | -0.87 (inactive) | -0.491 (inactive) | -0.477 (inactive) | 0.308 (inactive) | 0.177 | -0.0279 | -0.756 | -0.322 | 1.57 | -0.251 (inactive) | 0.0718 | 0.7 (inactive) | -0.125 (inactive) | 1.36 (inactive) | 0.408 (inactive) | 0.921 | -1.99 (inactive) | -1.98 (inactive) | -1.09
3 | COC(=O)[C@@]1(Cc2ccccc2)[C@H]2c3cc(C(=O)N(C)C)n(Cc4ccc(S(C)(=O)=O)cc4)c3C[C@H]2CN1C(=O)c1ccccc1 | 0.493 | -1.6 (inactive) | -0.361 (inactive) | 0.39 (inactive) | 1.02 (inactive) | 2.48 | 0.496 | -0.178 | 1.13 | -0.68 | -1.77 (inactive) | 0.71 | 1.5 (inactive) | 0.542 (inactive) | 1.95 (inactive) | 0.814 (inactive) | 0.393 | 1.12 (inactive) | -2.78 (inactive) | -2.6
4 | O=C1OCCC=C[C@H]2OC34C=CCN(c5ccc6ccccc6c5)C(=O)[C@H]3N(CCO)C(=O)[C@@H]4C12 (stereo not given in full) | -0.457 | 0.291 (inactive) | -0.663 (inactive) | -0.887 (inactive) | 0.463 (inactive) | -0.906 | -0.753 | -1.41 | -0.669 | 0.116 | -0.701 (inactive) | -0.815 | 0.809 (inactive) | 0.791 (inactive) | 1.11 (inactive) | 0.332 (inactive) | -0.366 | 1.47 (inactive) | -0.0539 (inactive) | 2.41
5 | COC(=O)[C@@]1(Cc2ccccc2)[C@H]2c3cc(C(=O)N(C)C)n(Cc4ccc(C(F)(F)F)nc4)c3C[C@H]2CN1C(=O)c1ccccc1 | 0.598 | -1.94 (inactive) | -0.0691 (inactive) | -0.189 (inactive) | 0.484 (inactive) | 2.08 | 0.433 | 0.167 | 0.511 | -0.561 | -1.64 (inactive) | 1.1 | 1.5 (inactive) | 0.234 (inactive) | 1.3 (inactive) | 0.715 (inactive) | 0.184 | 0.0745 (inactive) | -1.31 (inactive) | -3.12
6 | C=C(CCCC)C(=O)CC[C@@H](OC(=O)c1ccccc1-c1ccccc1C(=O)O)c1ccccc1OCCO | 0.0726 | -1.62 (inactive) | -0.131 (inactive) | 6.69 (inactive) | 2.06 (inactive) | -0.34 | -0.157 | 1.21 | 0.818 | 1.56 | 0.414 (inactive) | -0.0003 | 6.1 (inactive) | 0.148 (inactive) | -0.138 (inactive) | -1.14 (inactive) | 0.332 | 1.78 (inactive) | 0.0357 (inactive) | -1.39
7 | [N-]=[N+]=Nc1ccccc1[C@@H]1OC(c2ccc(OCCCO)cc2)=N[C@]1(Cc1ccccc1)C(=O)NCCN1CCOCC1 | 0.458 | -5.28 (inactive) | -0.528 (inactive) | 0.4 (inactive) | -1.37 (inactive) | 1.29 | 0.347 | 0.612 | 1.25 | -0.368 | 0.146 (inactive) | 0.142 | 30.2 (active) | 26.5 (active) | 3.9 (inactive) | 1.92 (inactive) | 1.39 | -3.29 (inactive) | -1.23 (inactive) | -2.13
8 | COc1ccc(CCNC(=O)[C@@H]2c3ccccc3C(=O)N(Cc3ccccc3OC)[C@H]2c2ccc(CO)cc2)cc1 | 0.321 | -0.449 (inactive) | -0.0742 (inactive) | 0.531 (inactive) | -1.12 (inactive) | 0.628 | 0.0028 | 0.824 | 0.321 | 0.126 | -0.499 (inactive) | -0.0303 | 3.02 (inactive) | 0.0323 (inactive) | 0.709 (inactive) | -0.0383 (inactive) | -0.0817 | -1.31 (inactive) | -0.213 (inactive) | -2.09
